Assay in all cases: qHTS profiling for inhibitors of Plasmodium falciparum proliferation (AID 504749); note: nearly all actives have a fitted effect of over 60% in size
What all share (settings): P. falciparum in erythrocytes, SYBR Green DNA, 72 h; series mostly up to 28.7 µM

One assay has as its system CP215. The gist of the method: (§1)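 Parasite proliferation within erythrocytes, 72 h exposure. Endpoint: SYBR Green I fluorescence after overnight lysis at room temperature. Controls: 0.29 uM artemisinin, DMSO.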
The next assay concerns CP217. The method in brief: as §1
Another assay relates to CP237. The gist of the method: as §1
In another assay the test system is CP238. The method in brief: as §1
A further assay deals with CP247. The method in brief:
as §1

The test system of the next assay is CP250. The gist of the method: as §1
A further assay has as its system CP252. The method in brief: as §1
A further assay concerns CP256. The method in brief:
as §1

For a further assay, the system named is CP260. The gist of the method: as §1
Another assay deals with CP262. The gist of the method: as §1
A further assay concerns CP265. The method in brief: as §1
In the next assay the test system is CP266. The gist of the method:
as §1

The subject of the next assay is CP268. The method in brief:
as §1

The next assay deals with CP269. The method in brief:
as §1

The next assay relates to CP286. The method in brief:
as §1

A further assay relates to CP291. The gist of the method: as §1
Another assay deals with CP297. The gist of the method:
as §1

In another assay the test system is CP305. The method in brief:
as §1

The test system of a further assay is CP315. The gist of the method: as §1
The test system of the next assay is CP325. The method in brief:
as §1

Results filed as inconclusive are left out. The source made the active and inactive calls. Calls come from the whole dose curve; as a rule, active = well fitted inhibition curve with a large enough effect; inconclusive = small, poorly fitted or top-dose-only effect; inactive = flat fitted curve, though single readings scatter.
Potency is the fitted concentration of half-maximal effect.

Regarding `CCCCCCCCCCCC[N+](C)(C)CCOc1ccccc1`, the Potency was 12 µM (active) with CP215; 6.31 µM (active) in the assay on CP217; 5.01 µM (active) in the assay on CP237; 7.94 µM (active) in the assay with CP238; 7.08 µM (active) in the assay with CP247; 7.94 µM (active) with CP250. The Potency in the assay on CP252 was 7.94 µM (active); in the assay with CP256, 5.62 µM (active); with CP260 it was 3.98 µM (active); with CP262, 5.36 µM (active); in the assay with CP265 it was 6.31 µM (active); with CP266, 15.1 µM (active). In addition, the Potency is 9.53 µM (active) with CP268; 10.7 µM (active) in the assay on CP269; 2.51 µM (active) in the assay with CP286; 8.49 µM (active) with CP291; 13.5 µM (active) with CP297; 8.49 µM (active) in the assay with CP305. The Potency with CP315 is 15.1 µM (active); with CP325, 9.53 µM (active).
As to `CCN(Cc1ccc(Cl)nc1)/C(=C/[N+](=O)[O-])NC`, the Potency result in the assay with CP215, in the assay with CP217, in the assay on CP237, in the assay with CP238, with CP247 and in the assay with CP250 was “inactive” each time. Also, the Potency entry in the assay on CP252, with CP256, in the assay with CP260, in the assay on CP262, in the assay with CP265 and in the assay with CP266 was “inactive” in each case. In addition, the Potency result in the assay with CP268, in the assay with CP269, in the assay on CP286, in the assay with CP291, with CP297 and in the assay with CP305 was “inactive” each time. Also, the Potency result in the assay on CP315 and in the assay on CP325 was “inactive” throughout.
As to `CCS(=O)(=O)C(C)(C)S(=O)(=O)CC`, the Potency entry in the assay on CP215, in the assay on CP217, in the assay with CP237, in the assay on CP238, in the assay on CP247 and with CP250 was “inactive” throughout. Further, the Potency result with CP252, with CP256, in the assay on CP260, in the assay with CP262, with CP265 and with CP266 was “inactive” throughout. For the same compound, the Potency result in the assay with CP268, in the assay with CP269, with CP286, in the assay on CP291, with CP297 and with CP305 was “inactive” each time. The Potency entry in the assay with CP315 and with CP325 was “inactive” throughout.
Turning to `COP(=S)(OC)Oc1ccc(Sc2ccc(OP(=S)(OC)OC)cc2)cc1`, the Potency result with CP215, in the assay on CP217, in the assay with CP237, in the assay with CP238, in the assay on CP247 and with CP250 was “inactive” in each case. The Potency result in the assay with CP252, in the assay on CP256, with CP260, in the assay on CP262, in the assay on CP265 and in the assay on CP266 was “inactive” in each case. Also, the Potency entry in the assay on CP268, with CP269, in the assay with CP286, in the assay with CP291, in the assay on CP297 and in the assay on CP305 was “inactive” throughout. Further, the Potency entry in the assay with CP315 and with CP325 was “inactive” each time.
For the compound `CCNc1nc(Cl)nc(NCC)n1`, the Potency entry in the assay with CP215, in the assay with CP217, with CP237, with CP238, in the assay on CP247 and in the assay on CP250 was “inactive” each time. In addition, the Potency entry with CP252, in the assay on CP256, with CP260, in the assay on CP262, in the assay on CP265 and in the assay with CP266 was “inactive” each time. In addition, the Potency entry in the assay with CP268, in the assay with CP269, in the assay on CP286, in the assay on CP291, with CP297 and with CP305 was “inactive” throughout. Moreover, the Potency result in the assay with CP315 and in the assay with CP325 was “inactive” in each case.
As to `CNC(=O)NC(O)C(Cl)(Cl)Cl` (centres undefined), the Potency result in the assay with CP215, with CP217, in the assay on CP237, with CP238, in the assay on CP247 and in the assay on CP250 was “inactive” each time. Also, the Potency result in the assay with CP252, in the assay on CP256, in the assay with CP260, in the assay on CP262, in the assay on CP265 and with CP266 was “inactive” throughout. The Potency result in the assay with CP268, with CP269, in the assay with CP286, with CP291, with CP297 and with CP305 was “inactive” each time. The Potency result in the assay with CP315 and with CP325 was “inactive” throughout.
Regarding `CC(C)NCC(O)c1ccc(N)c(C#N)c1` (centres undefined), the Potency entry with CP215, in the assay on CP217, in the assay on CP237, in the assay with CP238, in the assay with CP247 and with CP250 was “inactive” in each case. For the same compound, the Potency entry in the assay on CP252, in the assay on CP256, in the assay on CP260, in the assay with CP262, in the assay on CP265 and in the assay on CP266 was “inactive” each time. For the same compound, the Potency result in the assay with CP268, in the assay with CP269, in the assay on CP286, with CP291, in the assay with CP297 and with CP305 was “inactive” throughout. For the same compound, the Potency entry with CP315 and with CP325 was “inactive” each time.
As to `CN(C)C(=S)SSC(=S)N(C)C`, the Potency is 5.36 µM (active) in the assay with CP215; 3.98 µM (active) with CP217; 1.58 µM (active) with CP237; 3.55 µM (active) in the assay with CP238; 2.82 µM (active) with CP247; 3.16 µM (active) with CP250. In addition, the Potency is 3.98 µM (active) in the assay on CP252; 3.55 µM (active) in the assay on CP256; 0.891 µM (active) in the assay on CP260; 2.13 µM (active) in the assay on CP262; 3.98 µM (active) with CP265; 4.78 µM (active) in the assay with CP266. Besides, the Potency is 3.01 µM (active) with CP268; 2.13 µM (active) in the assay on CP269; 1.26 µM (active) in the assay with CP286; 3.01 µM (active) with CP291; 4.26 µM (active) in the assay on CP297; 2.39 µM (active) in the assay on CP305. Moreover, the values for the Potency with CP315 and in the assay with CP325 were 4.78 µM (active) and 2.39 µM (active), respectively.
As for `C[N+]1(CCC(C(N)=O)(c2ccccc2)c2ccccc2)CCCCC1`, the Potency entry with CP215, in the assay with CP217, in the assay with CP237, in the assay with CP238, in the assay on CP247 and in the assay with CP250 was “inactive” in each case. In addition, the Potency entry with CP252, in the assay with CP256, with CP260, in the assay with CP262, in the assay on CP265 and with CP266 was “inactive” each time. Further, the Potency entry with CP268, with CP269, in the assay on CP286, in the assay with CP291, with CP297 and in the assay with CP305 was “inactive” in each case. Also, the Potency result in the assay on CP315 is “inactive”.
With `C[C@]12CC[C@H]3[C@@H](CC=C4C[C@@H](O)CC[C@@]43C)[C@@H]1CC[C@@H]2O`, the Potency result in the assay with CP215, in the assay on CP217, in the assay on CP237, with CP238, in the assay on CP247 and in the assay on CP250 was “inactive” in each case. The Potency entry in the assay with CP252, in the assay on CP256, in the assay with CP260, in the assay on CP262, in the assay on CP265 and with CP266 was “inactive” each time. Also, the Potency entry in the assay with CP268, in the assay with CP269, in the assay with CP286, with CP291, in the assay on CP297 and with CP305 was “inactive” throughout. Further, the Potency entry in the assay with CP315 and with CP325 was “inactive” each time.
`O=C(O)c1nn(Cc2ccc(Cl)cc2Cl)c2ccccc12`: the Potency entry in the assay with CP215, in the assay with CP217, in the assay on CP237, in the assay on CP238, in the assay on CP247 and in the assay with CP250 was “inactive” in each case. In addition, the Potency entry in the assay on CP252, in the assay with CP256, with CP260, with CP262, with CP265 and in the assay on CP266 was “inactive” each time. The Potency entry with CP268, in the assay with CP269, in the assay with CP286, in the assay on CP291, in the assay with CP297 and in the assay on CP305 was “inactive” in each case. Further, the Potency entry in the assay with CP315 and in the assay with CP325 was “inactive” in each case.

The values are drawn from PubChem BioAssay (NCATS).
